Results on 17 molecules are retold here after PubChem BioAssay (EPA / NIEHS).

Structures are written as SMILES. Calls of active or inactive are those of the source. How the source made its calls: active means hit-call score of the fitted dose curve at least 0.9, where 1 is the maximum; inactive means score below 0.9.

Assay [1] is described as follows: ATG_CMV_CIS: Attagene CIS-FACTORIAL HepG2 Assay for human CMV (Internal Marker) (AID 2282928).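 Further: endpoint acts as a background internal control marker rather than a target.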 To be noted: HepG2 CMV promoter reporter, transcription factor profiling; actives raise or lower the signal. In a few lines:
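HepG2 cells transiently transfected with multiple cis-regulated reporter units; 24 h compound exposure. Reporter mRNA quantified by RT-PCR, 6-FAM primer-extension labeling, HpaI digestion and capillary electrophoresis; bidirectional fitting against DMSO baseline.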

The nature of assay [2]: ATG_DR4_LXR_CIS: Attagene CIS-FACTORIAL HepG2 Assay for human Liver X Receptor (LXR), DR4 submotif (AID 2282929). To be noted: HepG2 Attagene DR4 cis-reporter, mRNA transcription; actives raise or lower the signal. The gist of the method:
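Transiently transfected HepG2 liver cells; cis-regulated reporters; 24 h dosing. RT-PCR plus CE read-out of reporter mRNA. DMSO baseline, bidirectional curve fitting.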

In assay [3] the target is Aryl hydrocarbon receptor (Homo sapiens) (UniProt P35869). In words: ATG_Ahr_CIS: Attagene CIS-FACTORIAL HepG2 Assay for human Aryl Hydrocarbon Receptor (Ahr) (AID 2282930). To be noted: HepG2 AhR cis-factorial reporter transcription; actives raise or lower the signal. The gist of the method: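 HepG2 cells transiently transfected with cis-element-driven multiplexed reporter transcription units; endogenous transcription factor activity measured as reporter mRNA 24 h after dosing. RT-PCR, 6-FAM labelling, HpaI digestion, capillary electrophoresis; bidirectional fitting versus DMSO baseline.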
Chain of Aryl hydrocarbon receptor (Homo sapiens) (P35869 whole entry, looked up): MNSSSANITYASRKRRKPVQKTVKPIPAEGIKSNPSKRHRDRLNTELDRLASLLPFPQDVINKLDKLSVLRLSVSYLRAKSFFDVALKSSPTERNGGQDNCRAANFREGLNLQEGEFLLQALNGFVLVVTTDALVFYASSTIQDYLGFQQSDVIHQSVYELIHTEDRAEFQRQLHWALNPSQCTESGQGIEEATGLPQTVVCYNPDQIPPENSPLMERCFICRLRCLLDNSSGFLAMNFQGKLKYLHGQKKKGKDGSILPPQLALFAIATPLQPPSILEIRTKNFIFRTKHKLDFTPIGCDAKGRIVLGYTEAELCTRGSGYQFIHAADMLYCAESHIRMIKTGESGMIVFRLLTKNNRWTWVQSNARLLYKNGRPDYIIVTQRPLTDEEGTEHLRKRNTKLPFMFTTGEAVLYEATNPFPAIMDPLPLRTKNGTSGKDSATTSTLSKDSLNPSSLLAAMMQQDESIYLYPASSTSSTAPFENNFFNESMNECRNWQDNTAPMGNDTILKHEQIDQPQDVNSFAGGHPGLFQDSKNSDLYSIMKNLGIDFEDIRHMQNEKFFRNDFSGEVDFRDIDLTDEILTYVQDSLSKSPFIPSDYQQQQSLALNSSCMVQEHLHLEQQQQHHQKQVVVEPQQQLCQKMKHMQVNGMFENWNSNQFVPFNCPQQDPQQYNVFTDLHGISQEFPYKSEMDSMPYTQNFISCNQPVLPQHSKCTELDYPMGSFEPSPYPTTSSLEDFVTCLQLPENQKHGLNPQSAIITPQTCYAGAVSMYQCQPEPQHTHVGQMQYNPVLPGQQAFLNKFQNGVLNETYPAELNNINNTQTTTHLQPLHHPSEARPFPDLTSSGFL

Assay [4] is described as follows: ATG_AP_2_CIS: Attagene CIS-FACTORIAL HepG2 Assay for human Activator Protein 2 (AP-2) (AID 2282932). The following applies: HepG2 AP-2 cis-reporter, Attagene transcription factor profiling; actives raise or lower the signal. The gist of the method:
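HepG2 cells were transiently transfected with multiple cis-promoter reporter transcription units and dosed for 24 h. Reporter mRNA was measured by RT-PCR with capillary electrophoresis fluorescence; bidirectional fits relative to DMSO baseline.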

Assay [5] has as its target Retinoic acid receptor alpha (Homo sapiens) (UniProt P10276). As to the kind of experiment: ATG_DR5_RAR_CIS: Attagene CIS-FACTORIAL HepG2 Assay for human Retinoic Acid Receptor Alpha (RARE), DR5 submotif (AID 2282934). The following applies: HepG2 Attagene cis-factorial RARE DR5 reporter, mRNA; actives raise or lower the signal. In a few lines:
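HepG2 cells transiently transfected with multiplexed reporter units under cis (DR5 RARE) promoters, so endogenous transcription factor activity is measured. After 24 h compound exposure, reporter mRNA is quantified by RT-PCR with fluorescent labelling and capillary electrophoresis; bidirectional fitting versus DMSO.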

For assay [6], the target named is Transcription factor E2F1 (Homo sapiens) (UniProt Q01094). As to the kind of experiment: ATG_E2F_CIS: Attagene CIS-FACTORIAL HepG2 Assay for human E2F Transcription Factor 1 (AID 2282935). The following applies: HepG2 Attagene cis-reporter, E2F reporter RNA transcripts; actives raise or lower the signal. The gist of the method:
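HepG2 cells transiently transfected with multiplexed cis-element reporter units, dosed for 24 h. Reporter mRNA measured by RT-PCR, 6-FAM primer-extension labeling, HpaI digestion and capillary electrophoresis; bidirectional fit versus DMSO baseline.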

A short description of assay [7]: ATG_E_Box_CIS: Attagene CIS-FACTORIAL HepG2 Assay for human Enhancer Box (E-box) (AID 2282936). To be noted: HepG2 E-box cis-reporter transcription, actives raise or lower the signal. In a few lines:
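HepG2 cells transiently transfected with multiplexed cis-element reporter units sensing endogenous transcription factor activity; 24 h compound exposure. Reporter mRNA measured by RT-PCR, 6-FAM primer extension, HpaI digestion and capillary electrophoresis; bidirectional fit versus DMSO.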

The nature of assay [8]: ATG_M_61_CIS: Attagene CIS-FACTORIAL HepG2 Assay for M61 Transcription Factor (Internal Marker) (AID 2282937). The following applies: HepG2 Attagene CIS-FACTORIAL M61 internal marker reporter; actives raise or lower the signal. The gist of the method: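 Multiplexed reporter mRNA assay, HepG2 human hepatoma cells, 24 h treatment. Signal: FAM-labelled, HpaI-digested RT-PCR fragments by CE. Fit: bidirectional, baseline DMSO.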

A short description of assay [9]: ATG_BRE_CIS: Attagene CIS-FACTORIAL HepG2 Assay for human Bone Morphogenetic Protein (BMP) Response Element (BRE) (AID 2282933). The following applies: HepG2 BMP response element reporter, Attagene transcription factor profiling; actives raise or lower the signal. In a few lines:
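After a 24 h chemical treatment, transiently transfected HepG2 cells were lysed for RNA; reporter transcripts were quantified by fluorescent RT-PCR and capillary electrophoresis, normalised to DMSO.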

A short description of assay [10]: ATG_AP_1_CIS: Attagene CIS-FACTORIAL HepG2 Assay for human Activator Protein 1 (AP-1) (AID 2282931). To be noted: HepG2 Attagene cis-factorial AP-1 reporter mRNA; actives raise or lower the signal. The gist of the method:
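We transfected HepG2 cells transiently with a set of cis-regulated reporter transcription units, dosed them for 24 h, and quantified reporter mRNA via RT-PCR and capillary electrophoresis, scoring gain or loss of signal relative to DMSO.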

Chain of Retinoic acid receptor alpha (Homo sapiens) (P10276 whole entry, looked up): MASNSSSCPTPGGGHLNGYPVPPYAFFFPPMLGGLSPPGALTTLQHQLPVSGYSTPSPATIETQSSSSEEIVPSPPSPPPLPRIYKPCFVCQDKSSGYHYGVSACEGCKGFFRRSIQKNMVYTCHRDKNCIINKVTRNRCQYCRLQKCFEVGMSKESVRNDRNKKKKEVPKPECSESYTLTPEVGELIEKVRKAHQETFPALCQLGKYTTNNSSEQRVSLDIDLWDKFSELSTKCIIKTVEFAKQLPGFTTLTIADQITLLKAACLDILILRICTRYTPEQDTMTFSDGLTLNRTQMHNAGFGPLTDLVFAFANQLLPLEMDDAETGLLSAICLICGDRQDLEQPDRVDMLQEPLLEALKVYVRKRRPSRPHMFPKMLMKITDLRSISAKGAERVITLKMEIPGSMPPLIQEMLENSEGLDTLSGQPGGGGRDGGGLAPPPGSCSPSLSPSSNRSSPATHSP
Chain of Transcription factor E2F1 (Homo sapiens) (Q01094 whole entry, looked up): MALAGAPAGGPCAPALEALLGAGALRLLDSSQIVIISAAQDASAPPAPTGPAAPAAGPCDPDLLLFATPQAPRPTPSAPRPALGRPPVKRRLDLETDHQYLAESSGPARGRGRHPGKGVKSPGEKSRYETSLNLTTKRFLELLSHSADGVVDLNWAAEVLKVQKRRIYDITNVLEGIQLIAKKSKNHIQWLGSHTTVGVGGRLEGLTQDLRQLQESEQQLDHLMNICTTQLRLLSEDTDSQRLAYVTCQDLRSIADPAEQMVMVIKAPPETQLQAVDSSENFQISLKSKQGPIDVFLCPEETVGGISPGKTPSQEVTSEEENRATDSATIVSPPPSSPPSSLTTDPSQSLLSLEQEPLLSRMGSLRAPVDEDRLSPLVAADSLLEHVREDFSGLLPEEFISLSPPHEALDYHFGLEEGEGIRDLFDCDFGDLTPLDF

Regarding `O=C(O)C(F)(F)C(F)(F)C(F)(F)C(F)(F)C(F)(F)C(F)(F)F`, the call in [1], in assay [2], in assay [3], in [4], in assay [5] and in assay [6] was inactive. The outcome in assay [7] and in [8] was inactive.

Consider `CC(C)c1ccc(CO)cc1`, for which the molecule was called inactive in assay [1], in [2], in [4], in [9], in [5] and in [6]. In assay [8], the molecule was classed as inactive.

Take `C1CCC(NC2CCCCC2)CC1`: the outcome in assay [1], in [2], in assay [3], in assay [4], in assay [5] and in [6] was inactive. The result in assay [7] and in [8] was inactive.

Consider `COC(=O)Cc1ccccc1`, for which the result in assay [1], in [2], in [3], in [4], in [9] and in assay [5] was inactive. Also, the molecule was classed as inactive in [6], in assay [7] and in assay [8].

Consider `ClC(Cl)=C(Cl)C(Cl)=C(Cl)Cl`, for which the molecule was classed as inactive in assay [1], in assay [9], in assay [5], in assay [6], in assay [7] and in assay [8]. Besides, the AC50 in [2] was 100 µM (active); in [3], 71.4 µM (active); in assay [4] it was 165 µM (active).

On to `CCc1ccccc1N`, for which the molecule was called inactive in assay [1], in assay [2], in assay [4], in [5], in [6] and in assay [7]. Further, the molecule was classed as inactive in [8]. In addition, in assay [3], the AC50 is 67.2 µM (active).

In the case of `Nc1ccc(N=Nc2ccc(-c3ccc(N=Nc4c(S(=O)(=O)O)cc5cc(S(=O)(=O)O)c(N=Nc6ccccc6)c(O)c5c4N)cc3)cc2)c(N)c1`, the call in assay [1], in [2], in assay [3], in assay [4], in [5] and in [6] was inactive. Besides, the outcome in assay [7] and in [8] was inactive. In [9], the concentration at half-maximal activity (AC50) is 4.8 µM (active).

For `N#CN=C(N)N`, the result in assay [1], in assay [2], in assay [3], in assay [4], in [9] and in assay [5] was inactive. For the same molecule, the molecule was called inactive in assay [6], in [7] and in assay [8].

As to `ClC1=C(Cl)[C@]2(Cl)[C@@H]3[C@@H](Cl)[C@@H](Cl)C[C@@H]3[C@@]1(Cl)C2(Cl)Cl`, the molecule was called inactive in assay [1], in assay [2], in [10], in assay [4], in [9] and in [5]. In addition, the result in assay [6], in assay [7] and in [8] was inactive.

On to `CN(CCCC(=O)c1cccnc1)N=O`, for which the molecule was classed as inactive in assay [1], in [2], in assay [3], in assay [4], in assay [9] and in assay [6]. Moreover, in [8], the molecule was called inactive.

Regarding `O=[N+]([O-])c1ccc2c3c(cccc13)CC2`, the result in [1], in assay [2], in [10], in assay [4], in assay [9] and in [5] was inactive. For the same molecule, the result in assay [6] and in assay [8] was inactive.

Take `ClCc1ccccn1`: the outcome in assay [1], in [2], in assay [4], in assay [9], in assay [6] and in assay [7] was inactive. The AC50 in [3] is 76 µM (active).

With `COc1cc2c(cc1OC)[C@@]13CCN4CC5=CCO[C@H]6CC(=O)N2[C@H]1[C@H]6[C@H]5C[C@H]43`, the molecule was classed as inactive in [1], in assay [2], in assay [3], in assay [4], in assay [5] and in [6]. Besides, the outcome in assay [7] was inactive.

On to `O=C1CCCN1`, for which the result in [1], in assay [2], in [3], in assay [4], in assay [6] and in assay [7] was inactive.

As to `O=[N+]([O-])c1c(Cl)c(Cl)cc(Cl)c1Cl`, in [1], the AC50 is 45.3 µM (active). Further, the molecule was called inactive in [2], in [3], in [4], in assay [5], in [6] and in assay [7].

`Clc1ccc(C2(Cn3cncn3)CC(Br)CO2)c(Cl)c1` (stereo not drawn): the AC50 in [1] was 99.5 µM (active); in assay [2] it was 68.1 µM (active); in assay [3], 27.6 µM (active); in assay [9] it was 99.5 µM (active). For the same molecule, the call in [4], in assay [6] and in [7] was inactive.

Regarding `CCCCCCCCC(=O)NCc1ccc(O)c(OC)c1`, the molecule was classed as inactive in assay [1], in assay [10], in assay [4], in assay [5], in assay [6] and in [7]. Moreover, the figures for the concentration at half-maximal activity (AC50) in assay [2] and in [9] were 54.5 µM (active) and 171 µM (active), respectively.
